Laboratory results from PubChem BioAssay (NCI).
This is part of a sample that, as a whole, favours compounds with a hit. Of some 79,000 tested, about 15% had one in any assay. Calls of active or inactive are those of the source. Rule as the data show it: active = growth inhibition above about 70%; inactive = the rest.

Test: NCI Yeast Anticancer Drug Screen. Data for the wt1 strain (AID 149);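 also: 0% = growth of vehicle-treated wt1 cultures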
Details: S. cerevisiae wt1 strain (SPY 50644) growth inhibition; at 11.0 µM; active compounds read high
Outline: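 Measured: growth of wt1 yeast under compound versus vehicle treatment, reported as inhibition.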

Question: Which growth inhibition does the source give for `CC(C)c1cc(C(C)C)c(O)c(C([O-])[O-])c1.CC(C)c1cc(C(C)C)c(O)c(C([O-])[O-])c1.CC(C)c1cc(C(C)C)c(O)c(C([OH2+])[OH2+])c1.CC(C)c1cc(C(C)C)c(O)c(C([OH2+])[OH2+])c1.[Cu+2].[Cu+2].[OH3+].[OH3+]` here?
Answer: 20% (inactive)

Question: With `Cc1cc(I)ccc1N` as the molecule, how does the growth inhibition read?
Answer: -8% (inactive)

Question: With `CC(Br)C(=O)c1ccc2cc(Br)c3ccccc3c2c1` (stereo not drawn) as the molecule, how does the growth inhibition read?
Answer: 1% (inactive)

Question: For `O=C(Nc1ccccc1)OCCc1ccc(Cl)c(Cl)c1`, which growth inhibition is on record?
Answer: -9% (inactive)

Question: For `O=Cc1cccc2ccc3ccccc3c12`, which growth inhibition is on record?
Answer: -8% (inactive)

Question: Which growth inhibition does the source give for `O=[N+]([O-])CC(SCc1ccccc1)c1ccc2c(c1)OCO2` (stereo not drawn) here?
Answer: 70% (active)

Question: For `CC1(Cl)CC(O)C2(CC1Br)C1(C)OC1C1OC1(Br)C2(C)C` (stereo not drawn), which growth inhibition is on record?
Answer: -2% (inactive)

Question: Which growth inhibition does the source give for `Cc1cc(O)cc(O)c1N=Nc1ccc([N+](=O)[O-])cc1` here?
Answer: 21% (inactive)

Question: Which growth inhibition does the source give for `CCCCCCCCCCCCCC[N+](C)(CC(=O)[O-])Cc1ccccc1` (stereo not drawn) here?
Answer: 99% (active)

Question: For `CC1=NN(c2cccc(Cl)c2)C(=O)C1`, which growth inhibition is on record?
Answer: -22% (inactive)

Question: With `CC(=O)OCc1ccc(O)c(C=O)c1` as the molecule, how does the growth inhibition read?
Answer: -23% (inactive)

Question: Which growth inhibition does the source give for `Cc1ccc2ccc3cccc4ccc1c2c34` here?
Answer: -3% (inactive)

Question: With `Cc1nc(-[n+]2nc(-c3ccncc3)nn2-c2ccccc2)sc1C` as the molecule, how does the growth inhibition read?
Answer: -14% (inactive)

Question: For `C(CCSC1=NCCN1)CSC1=NCCN1` (tested in a mixture with another compound), which growth inhibition is on record?
Answer: 41% (inactive)

Question: With `CCCCCCCCCCC(=O)Cl` as the molecule, how does the growth inhibition read?
Answer: -5% (inactive)

Question: For `COC1C=COC2(C)Oc3c(C)c(O)c4c(c3C2=O)/C(=N/C2CCC(O)OC2C)C=C(NC(=O)/C(C)=C\C(=O)C2CC2C(O)C(C)C(O)C(C)C(OC(C)=O)C1C)C4=O` (stereo not drawn), which growth inhibition is on record?
Answer: 1% (inactive)

Question: With `S=c1[nH]nc(Nc2ccc(Cl)cc2)s1` as the molecule, how does the growth inhibition read?
Answer: 6% (inactive)

Question: For `O=C1CSC(/C=C/c2ccccc2)N1c1ccc(-c2ccc(-n3c(-c4ccccc4)nc4ccccc4c3=O)cc2)cc1` (stereo not drawn), which growth inhibition is on record?
Answer: -3% (inactive)

Question: With `O=C1C=CC(=O)N1c1ccc2c(c1)Cc1cc(NC(=O)C(F)(F)F)ccc1-2` as the molecule, how does the growth inhibition read?
Answer: 27% (inactive)

Question: For `Brc1ccc(-c2cc3c(cc2C2SCCS2)OCO3)cc1`, which growth inhibition is on record?
Answer: -26% (inactive)

Question: With `Oc1ccc2ccccc2c1C(c1ccc(Cl)cc1)c1c(O)ccc2ccccc12` as the molecule, how does the growth inhibition read?
Answer: 2% (inactive)

Question: With `C[CH2][Sn]([CH2]C)([O]C(=O)C(OC(C)=O)c1ccccc1)[O]C(=O)C(OC(C)=O)c1ccccc1` (stereo not drawn) as the molecule, how does the growth inhibition read?
Answer: 5% (inactive)

Question: Which growth inhibition does the source give for `Cc1ccc2ccc(O)cc2c1` here?
Answer: -19% (inactive)

Same assay, conditions: S. cerevisiae wt1 strain (SPY 50644) growth inhibition; at 33.0 µM; active compounds read high

Question: With `Cc1cccc2c(C(O)CBr)cc(-c3ccc(Cl)cc3)nc12` (stereo not drawn) as the molecule, how does the growth inhibition read?
Answer: 97% (active)

Question: With `CN(C)C[C@H]1CC[C@@H](CN(C)C)C1=O` as the molecule, how does the growth inhibition read?
Answer: 14% (inactive)

Question: Which growth inhibition does the source give for `CC1=C(SCCO)C(=O)c2ccccc2C1=O` here?
Answer: 4% (inactive)

Question: For `COC(=O)CCNc1c2ccccc2nc2cccc([N+](=O)[O-])c12`, which growth inhibition is on record?
Answer: 97% (active)

Question: Which growth inhibition does the source give for `CC(/C=C/c1ccc2c(c1)OCO2)[N+](=O)[O-]` (stereo not drawn) here?
Answer: 100% (active)

Question: Which growth inhibition does the source give for `COC(=O)C1=C(C)NC(C)=C(C(=O)OCCCN2CCC(c3ccccc3)(c3ccccc3)CC2)C1c1cccc([N+](=O)[O-])c1` (stereo not drawn) here?
Answer: 98% (active)

Question: Which growth inhibition does the source give for `CCOC(=O)c1cnc2c(C(F)(F)F)cccc2c1N=[N+]=[N-]` here?
Answer: 37% (inactive)

Question: Which growth inhibition does the source give for `O=[N+]([O-])c1cc2no[n+]([O-])c2cc1N1CCCCC1` here?
Answer: 98% (active)

Question: With `COC(=O)c1ccc(NCC2=CC(=O)C=CC2=O)cc1O` as the molecule, how does the growth inhibition read?
Answer: 97% (active)

Question: For `CCCCCCCCNC(=O)C1=C(C)NC(C)=C(C(=O)NCCCCCCCC)C1`, which growth inhibition is on record?
Answer: 0% (inactive)

Question: For `S=C(Nc1ccc(Cl)c(Cl)c1)SCc1ccc2c(c1)OCO2`, which growth inhibition is on record?
Answer: 99% (active)

Question: With `O=S(=O)(CCCl)c1ccccc1Cl` as the molecule, how does the growth inhibition read?
Answer: 94% (active)

Question: Which growth inhibition does the source give for `Nc1ccccc1CC(O)C(=O)O` (stereo not drawn) here?
Answer: 42% (inactive)

Question: Which growth inhibition does the source give for `CN(C)c1ccc(Sc2ccc3nc(N)nc(N)c3c2)cc1` here?
Answer: -7% (inactive)

Question: For `CC(C)C1=CCC2C(=C1)CCC1C(C)(C(=O)O)CCCC21C` (stereo not drawn) (tested in a mixture with another compound), which growth inhibition is on record?
Answer: 41% (inactive)

Question: Which growth inhibition does the source give for `Cc1ccc(S(=O)(=O)Oc2cc(Cl)c(Cl)cc2Cl)cc1` here?
Answer: -9% (inactive)

Question: For `CSC(=S)Nc1cc(C)ccn1`, which growth inhibition is on record?
Answer: 32% (inactive)

Question: For `CC(C)c1cc(C(C)C)c(O)c(C([O-])[O-])c1.CC(C)c1cc(C(C)C)c(O)c(C([O-])[O-])c1.CC(C)c1cc(C(C)C)c(O)c(C([OH2+])[OH2+])c1.CC(C)c1cc(C(C)C)c(O)c(C([OH2+])[OH2+])c1.[Cu+2].[Cu+2].[OH3+].[OH3+]`, which growth inhibition is on record?
Answer: 35% (inactive)

Question: Which growth inhibition does the source give for `Cc1cc(I)ccc1N` here?
Answer: 86% (active)

Question: With `CC(Br)C(=O)c1ccc2cc(Br)c3ccccc3c2c1` (stereo not drawn) as the molecule, how does the growth inhibition read?
Answer: -5% (inactive)

Question: For `O=C(Nc1ccccc1)OCCc1ccc(Cl)c(Cl)c1`, which growth inhibition is on record?
Answer: 16% (inactive)

Question: For `O=Cc1cccc2ccc3ccccc3c12`, which growth inhibition is on record?
Answer: 7% (inactive)

Question: For `O=[N+]([O-])CC(SCc1ccccc1)c1ccc2c(c1)OCO2` (stereo not drawn), which growth inhibition is on record?
Answer: 98% (active)

Question: Which growth inhibition does the source give for `CC1(Cl)CC(O)C2(CC1Br)C1(C)OC1C1OC1(Br)C2(C)C` (stereo not drawn) here?
Answer: 60% (inactive)

Question: For `Cc1cc(O)cc(O)c1N=Nc1ccc([N+](=O)[O-])cc1`, which growth inhibition is on record?
Answer: 51% (inactive)

Question: Which growth inhibition does the source give for `CCCCCCCCCCCCCC[N+](C)(CC(=O)[O-])Cc1ccccc1` (stereo not drawn) here?
Answer: 54% (inactive)

Question: For `CC1=NN(c2cccc(Cl)c2)C(=O)C1`, which growth inhibition is on record?
Answer: -2% (inactive)

Question: For `CC(=O)OCc1ccc(O)c(C=O)c1`, which growth inhibition is on record?
Answer: 8% (inactive)

Question: Which growth inhibition does the source give for `Cc1ccc2ccc3cccc4ccc1c2c34` here?
Answer: 2% (inactive)

Question: For `Cc1nc(-[n+]2nc(-c3ccncc3)nn2-c2ccccc2)sc1C`, which growth inhibition is on record?
Answer: 9% (inactive)

Question: Which growth inhibition does the source give for `C(CCSC1=NCCN1)CSC1=NCCN1` (tested in a mixture with another compound) here?
Answer: 99% (active)

Question: Which growth inhibition does the source give for `CCCCCCCCCCC(=O)Cl` here?
Answer: -5% (inactive)

Question: Which growth inhibition does the source give for `COC1C=COC2(C)Oc3c(C)c(O)c4c(c3C2=O)/C(=N/C2CCC(O)OC2C)C=C(NC(=O)/C(C)=C\C(=O)C2CC2C(O)C(C)C(O)C(C)C(OC(C)=O)C1C)C4=O` (stereo not drawn) here?
Answer: -1% (inactive)

Question: Which growth inhibition does the source give for `S=c1[nH]nc(Nc2ccc(Cl)cc2)s1` here?
Answer: 36% (inactive)

Question: With `O=C1CSC(/C=C/c2ccccc2)N1c1ccc(-c2ccc(-n3c(-c4ccccc4)nc4ccccc4c3=O)cc2)cc1` (stereo not drawn) as the molecule, how does the growth inhibition read?
Answer: -6% (inactive)

Question: With `O=C1C=CC(=O)N1c1ccc2c(c1)Cc1cc(NC(=O)C(F)(F)F)ccc1-2` as the molecule, how does the growth inhibition read?
Answer: 39% (inactive)

Question: Which growth inhibition does the source give for `Brc1ccc(-c2cc3c(cc2C2SCCS2)OCO3)cc1` here?
Answer: -14% (inactive)

Question: For `Oc1ccc2ccccc2c1C(c1ccc(Cl)cc1)c1c(O)ccc2ccccc12`, which growth inhibition is on record?
Answer: 55% (inactive)

Question: Which growth inhibition does the source give for `C[CH2][Sn]([CH2]C)([O]C(=O)C(OC(C)=O)c1ccccc1)[O]C(=O)C(OC(C)=O)c1ccccc1` (stereo not drawn) here?
Answer: 47% (inactive)

Question: With `Cc1ccc2ccc(O)cc2c1` as the molecule, how does the growth inhibition read?
Answer: -11% (inactive)
